Most compounds without a hit are left out; they make up all but 12% or so of the library.
RORgamma inh: qHTS for inhibitors of ROR gamma transcriptional activity; Drosophila S2 Gal4-RORgamma UAS-luciferase reporter, 20 h; Nuclear receptor ROR-gamma (Mus musculus), P51450; 310,000 compounds, 5.4% hits; Potency, µM (doses to about 53.6 µM), usual class: inhibitors; further: nearly all actives have a fitted effect of over 60% in size
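A Gal4/UAS one-hybrid system in insect cells: metallothionein-promoter Gal4–ROR gamma fusion plus Photinus luciferase reporter. Copper sulfate 700 uM final, 20 hr ambient incubation, luminescent detection after 10 min with reagent.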
ALDH1A1 inh: qHTS Assay for Inhibitors of Aldehyde Dehydrogenase 1 (ALDH1A1); Potency, µM (series often up to 75.3 µM), hits mostly inhibitors; 220,000 compounds, 7.3% hits; Aldehyde dehydrogenase 1A1 (Homo sapiens), P00352; Purified ALDH1A1, NADH fluorescence, propionaldehyde substrate; active means well fitted inhibition curve with a large enough effect, not every such curve was filed as active; inconclusive means small, poorly fitted or top-dose-only effect, or another doubt; inactive means no such curve, though single readings can be large or run the other way
Target sequence (P00352 whole entry, looked up): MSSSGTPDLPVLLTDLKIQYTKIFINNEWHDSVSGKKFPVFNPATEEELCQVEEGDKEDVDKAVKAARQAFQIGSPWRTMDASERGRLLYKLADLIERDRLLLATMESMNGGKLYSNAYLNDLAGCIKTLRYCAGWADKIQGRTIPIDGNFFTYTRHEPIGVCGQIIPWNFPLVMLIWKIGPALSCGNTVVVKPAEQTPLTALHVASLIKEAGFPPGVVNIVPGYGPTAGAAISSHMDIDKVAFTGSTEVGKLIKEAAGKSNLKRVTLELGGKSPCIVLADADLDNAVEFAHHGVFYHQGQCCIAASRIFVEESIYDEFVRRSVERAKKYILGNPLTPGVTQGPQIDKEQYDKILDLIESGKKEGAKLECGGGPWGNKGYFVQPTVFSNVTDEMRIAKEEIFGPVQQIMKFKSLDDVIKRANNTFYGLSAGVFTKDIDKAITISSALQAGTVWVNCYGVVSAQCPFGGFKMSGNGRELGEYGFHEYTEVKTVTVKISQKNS
PLK1 PBD block: qHTS for Inhibitors of PLK1-PDB (polo-like kinase 1 - polo-box domain): Primary Screen | Plk1 PBD binding of FITC phosphopeptide, fluorescence polarization | Potency, µM, hits mostly inhibitors | Serine/threonine-protein kinase PLK1 (Homo sapiens), P53350 | AID 720504, 2013 | 360,000 compounds, 2.8% hits; further: series mostly up to about 57 µM; nearly all actives have a fitted effect of over 65% in size
Gal4-VP16 FLuc: VP16 counterscreen qHTS for inhibitors of ROR gamma transcriptional activity. Potency, µM (titrated, usually from 53.6 µM), hits mostly inhibitors. 310,000 compounds, 3.5% hits. AID 2546, 2010. Drosophila S2 Gal4-VP16 UAS-luciferase, luminescence, 20 h;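 further: Gal4-VP16 expression switched on by copper sulfate through the metallothionein promoter; nearly all actives have a fitted effect of over 50% in size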
Sfp PPTase inh: qHTS Assay for Inhibitors of Bacillus subtilis Sfp phosphopantetheinyl transferase (PPTase); Biochemical Sfp PPTase activity, qHTS; Potency, µM, most hits filed as inhibitors; 310,000 compounds, 3.5% hits;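 further: the enzyme is Sfp with the accession as filed and its product quenches rhodamine fluorescence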
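Step 1, compound plus 15 nM Sfp-PPTase, 15 min, room temperature. Step 2, add rhodamine-CoA (5 uM) and BHQ-2-YbbR (12.5 uM). Step 3, read 525/598 nm fluorescence at 0 and 30 min.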
Of the large screens only hits and unclear results are named; the others gave an inactive call. Unless noted, the call rests on the fitted dose curve; in most records, active means well fitted curve in the direction sought with a large enough effect; inconclusive means small, poorly fitted or top-dose-only effect, or another doubt; inactive means no such curve, though single readings can be large; an effect the other way counts as inactive or inconclusive.

O=C(O)C1CSC2(CCN(Cc3ccccc3)CC2)N1 (configuration not stated)	Sfp PPTase inh 50.1µM
Cc1ccccc1NC(=O)C(=O)NCCc1ccccc1	none
CC(=O)N1CCc2cc(S(=O)(=O)NCCC(=O)NCCc3ccc(C)cc3)ccc21	RORgamma inh inconclusive, Gal4-VP16 FLuc 3.5µM
O=c1c2ccccc2nc2c3ccccc3c(NCCN3CCOCC3)nn12	RORgamma inh 13µM, ALDH1A1 inh inconclusive, Gal4-VP16 FLuc 20µM (no result: PLK1 PBD block)
O=C(O)c1cccc(-n2cccc2/C=C2/NC(=O)N(c3ccc(Cl)cc3)C2=O)c1	PLK1 PBD block 4.7µM, Gal4-VP16 FLuc inconclusive, Sfp PPTase inh 14µM
COc1ccc(N(C(=O)c2ccccc2C)S(=O)(=O)c2cccs2)cc1	ALDH1A1 inh 11µM
O=C1c2ccccc2C(Nc2ccc(F)c(Cl)c2)N1Cc1ccco1 (configuration not stated)	RORgamma inh inconclusive, ALDH1A1 inh inconclusive, Gal4-VP16 FLuc inconclusive, Sfp PPTase inh 32µM
O=C(c1ccccc1)N1N=C(C(F)(F)F)CC1(O)c1ccccc1O (configuration not stated)	RORgamma inh 8.9µM, Gal4-VP16 FLuc 13µM (no result: ALDH1A1 inh)
CCCCn1cnc2c(SC)ncnc21	none (no result: RORgamma inh, PLK1 PBD block, Gal4-VP16 FLuc, Sfp PPTase inh)
CC(C)CCN1C(=O)c2ccccc2C1c1nnnn1C(C)C (configuration not stated)	none (no result: RORgamma inh, ALDH1A1 inh, Gal4-VP16 FLuc, Sfp PPTase inh)
O=c1c(C/C=C/c2ccccc2)c(O)ccn1CCc1c[nH]c2ccccc12	ALDH1A1 inh 40µM
Cc1cc(C)n(-c2ncc3c(n2)N(CCO)CCOC3=O)n1	none
CCS(=O)(=O)N1Cc2ccccc2CC1C(=O)Nc1nc2c(C)cccc2s1 (configuration not stated)	RORgamma inh 3.5µM, Gal4-VP16 FLuc 5.6µM
Cc1nn(C)cc1CN(C)C(=O)c1cc2nc(-c3ccco3)cc(C(F)(F)F)n2n1	ALDH1A1 inh inconclusive, Sfp PPTase inh 35µM
COc1cc(O)c(C(=O)CC(=O)c2ccncc2)c(OC)c1	none (no result: RORgamma inh, ALDH1A1 inh, Gal4-VP16 FLuc, Sfp PPTase inh)
O=[N+]([O-])c1ccc(O)c(C=Nc2cccc3ccccc23)c1	none (no result: ALDH1A1 inh)
O=C(O)C1=C/C(=C(/c2ccccc2)c2cc(C(=O)O)c(O)c3ccccc23)c2ccccc2C1=O	none (no result: RORgamma inh, PLK1 PBD block, Gal4-VP16 FLuc, Sfp PPTase inh)
Nc1ncnc2c1ncn2C1OCC(O)C1O (configuration not stated)	none (no result: RORgamma inh, ALDH1A1 inh, Gal4-VP16 FLuc, Sfp PPTase inh)
CC1CCC(C(C)C)C(OC(=O)Cn2c(-c3ccc(F)cc3)[n+](C)c3ccccc32)C1 (configuration not stated)	RORgamma inh inconclusive, Gal4-VP16 FLuc 7.1µM
CC1=C(C(=O)O)N2C(=O)C(NC(=O)c3ccc(F)cc3)C2SC1 (configuration not stated)	PLK1 PBD block 24µM (no result: RORgamma inh, ALDH1A1 inh, Gal4-VP16 FLuc, Sfp PPTase inh)
Cc1cccc(C)c1NC(=S)NC(C)CCc1ccccc1 (configuration not stated)	RORgamma inh 2.2µM, Gal4-VP16 FLuc 4.5µM
COC(=O)c1cc2sc(Cl)cc2n1Cc1nc(-c2ccccc2)oc1C	Sfp PPTase inh 79µM
COc1ccccc1NC(=O)Nc1ccnn1C1CCN(C(=O)C2CCOC2)CC1 (configuration not stated)	none (no result: RORgamma inh, ALDH1A1 inh, Gal4-VP16 FLuc, Sfp PPTase inh)
COc1ccc(C(=S)N2CCC(C(N)=O)CC2)cc1Br	ALDH1A1 inh inconclusive, PLK1 PBD block 19µM, Sfp PPTase inh 40µM
CC(C)n1c(Nc2ccccc2)nc2ccccc21	RORgamma inh inconclusive
CC1(C(=O)Nc2ccc3c(c2)OCCO3)CSCC(=O)N1Cc1ccco1 (configuration not stated)	none (no result: RORgamma inh, ALDH1A1 inh, Gal4-VP16 FLuc, Sfp PPTase inh)
CC1CCCCC12NC(=O)N(CC(=O)NCCc1c[nH]c3ccccc13)C2=O (configuration not stated)	none (no result: RORgamma inh, ALDH1A1 inh, Gal4-VP16 FLuc, Sfp PPTase inh)
Cc1[nH]c(=S)c(C#N)c(C)c1CCC#N	RORgamma inh 14µM, PLK1 PBD block inconclusive, Sfp PPTase inh 18µM (no result: ALDH1A1 inh)
CC(C)c1cccc(C(C)C)c1NC(=O)c1ccc(-c2cc(Cl)ccc2Cl)o1	none (no result: RORgamma inh, ALDH1A1 inh, Gal4-VP16 FLuc, Sfp PPTase inh)
COc1ccc(-c2noc(CSc3nc(N)cc(=O)[nH]3)n2)cc1	PLK1 PBD block 27µM, Gal4-VP16 FLuc inconclusive (no result: ALDH1A1 inh)
S=c1[nH]nc(-c2ccco2)n1/N=C/C(Cl)=C/c1ccccc1	RORgamma inh 4µM, PLK1 PBD block inconclusive, Gal4-VP16 FLuc 11µM, Sfp PPTase inh inconclusive
C=CC1=C(C)C2=NC1=CC1=NC(=CC3=NC(=CC4=NC(=C2)C(C)=C4CCC(=O)O)C(CCC(=O)O)=C3C)C(C=C)=C1C.[Zn]	ALDH1A1 inh inconclusive, Sfp PPTase inh 4.5µM (no result: PLK1 PBD block)
O=C(c1ccco1)N1CCN(C(=O)C(Cc2ccccc2)NS(=O)(=O)c2cccs2)CC1 (configuration not stated)	ALDH1A1 inh 14.1µM
CC(C)OC(=O)c1c(NC(=O)Cn2cnc([N+](=O)[O-])n2)sc2c1CCCC2	ALDH1A1 inh 12.6µM, PLK1 PBD block inconclusive
CCCn1c(-c2ccc(F)cc2)nc2c(NCCN(CC)CC)nc(C)nc21	ALDH1A1 inh inconclusive (no result: PLK1 PBD block)
O=C(CN1CCN(S(=O)(=O)c2ccccc2)CC1)Nc1ccc(Cl)c([N+](=O)[O-])c1	none (no result: RORgamma inh, ALDH1A1 inh, Gal4-VP16 FLuc, Sfp PPTase inh)
COC(=O)c1ccc(CNC(=O)COC(=O)C23CC4CC(CC(C4)C2)C3)cc1	ALDH1A1 inh inconclusive
O=C(CNC(=O)c1ccccc1)OCC(=O)N1c2ccccc2Sc2ccccc21	RORgamma inh inconclusive
C/C(CC(=O)N1CCCC1)=N\NC(=O)c1cc2ccccc2cc1O	RORgamma inh 6.3µM, Gal4-VP16 FLuc inconclusive (no result: ALDH1A1 inh)
Cc1cc(-c2n[nH]c(=S)n2/N=C/c2cccc(O)c2)n[nH]1	none
Cc1ccc(C(C)C)cc1-n1nnc(-c2cccc(Cc3ccc4ccccc4c3)c2)c1C(C)O (configuration not stated)	none (no result: RORgamma inh, ALDH1A1 inh, Gal4-VP16 FLuc, Sfp PPTase inh)
O=S(=O)(c1ccccc1)c1nc(-c2ccccc2)oc1N1CCCCC1	ALDH1A1 inh 0.45µM, Sfp PPTase inh inconclusive
CCOc1cc(-c2ccccc2)nc2c1CN(S(=O)(=O)c1ccc(C)cc1)C(c1cccc(Cl)c1)C2 (configuration not stated)	none (no result: RORgamma inh, ALDH1A1 inh, Gal4-VP16 FLuc, Sfp PPTase inh)
CC(C)c1ccc(-c2nc3ccccc3s2)cc1	RORgamma inh inconclusive, Gal4-VP16 FLuc 2µM (no result: ALDH1A1 inh)
CC1=NN(c2ccc(C)cc2C)C(=O)C1C(c1cccc(O)c1)C1C(=O)N(c2ccc(C)cc2C)N=C1C (configuration not stated)	ALDH1A1 inh inconclusive, PLK1 PBD block 27µM
O=[N+]([O-])c1ccccc1S(=O)(=O)N1CCN(Cc2ccccc2)CC1	none (no result: ALDH1A1 inh)
Cc1c2oc3c(C)ccc(C(=O)NC4C(=O)NC(C(C)C)C(=O)N5CCCC5C(=O)N(C)CC(=O)N(C)C(C(C)C)C(=O)OC4C)c3nc-2c(C(=O)NC2C(=O)NC(C(C)C)C(=O)N3CCCC3C(=O)N(C)CC(=O)N(C)C(C(C)C)C(=O)OC2C)c(N)c1=O (configuration not stated)	none (no result: RORgamma inh, PLK1 PBD block, Gal4-VP16 FLuc)
Cc1cccc(/N=C/c2sc3ccccc3c2O)n1	none
CCCCn1c(=O)[nH]c(=O)c2c1nc(Cn1ncc(Cl)c(Cl)c1=O)n2CCC	RORgamma inh 16µM, PLK1 PBD block 30µM, Gal4-VP16 FLuc 7.9µM (no result: ALDH1A1 inh)
O=C(CSc1ncn[nH]1)c1ccccc1	ALDH1A1 inh inconclusive, PLK1 PBD block 24µM, Sfp PPTase inh 56µM
COCCCN(C(=O)Nc1ccc(C)c(C)c1)C(C)c1ccccn1 (configuration not stated)	none
N#C/C(=C\c1ccc(-c2ccc(Br)cc2)o1)C(=O)NCCc1c[nH]c2ccccc12	RORgamma inh inconclusive

Source: PubChem (National Center for Advancing Translational Sciences (NCATS))
